SmPrx2 inh: Schistosoma mansoni Prx2 inhibition; S. mansoni Prx2 activity coupled to TGR/GSH (TGR is thioredoxin glutathione reductase), NADPH fluorescence loss, qHTS; Potency, µM; 0.07% of 65,000 active; AID 448
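Purified S. mansoni TGR and Prx2 in pH 7.4 phosphate buffer with EDTA and Tween-20 were preincubated with compounds for 15 min. Further NADPH/GSH was added, then a 2.5 mM H2O2 aliquot initiated turnover, followed kinetically by NADPH fluorescence.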
AmpC inh det: AmpC beta-lactamase inhibition, detergent assay; 0.09% of 71,000 active; Potency, µM (series often up to 28.7 µM); P00811; purified AmpC, nitrocefin hydrolysis with detergent; AID 584; active = well fitted curve in the direction sought with a large enough effect; inconclusive = small, poorly fitted or top-dose-only effect
Target sequence (P00811 whole entry, looked up): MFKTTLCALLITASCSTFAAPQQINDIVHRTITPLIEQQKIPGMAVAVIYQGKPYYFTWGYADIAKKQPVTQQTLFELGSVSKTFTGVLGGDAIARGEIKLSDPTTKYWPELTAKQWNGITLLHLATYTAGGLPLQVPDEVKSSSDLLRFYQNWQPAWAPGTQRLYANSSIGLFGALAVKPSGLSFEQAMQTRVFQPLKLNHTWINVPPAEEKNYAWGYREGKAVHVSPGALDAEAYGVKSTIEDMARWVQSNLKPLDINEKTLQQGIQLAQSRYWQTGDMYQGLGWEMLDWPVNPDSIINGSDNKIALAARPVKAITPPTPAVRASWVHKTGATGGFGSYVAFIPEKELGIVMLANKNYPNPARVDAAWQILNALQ
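E. coli AmpC (5.3 nM) in 20 mM phosphate pH 7.0 with 0.01% Triton X-100, preincubated 15 min RT with compound; nitrocefin (2 uL of 800 uM stock) hydrolysis followed by 480 nm absorbance every 20 s over 4 min.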
Anthrax LT inh: inhibitors of anthrax lethal toxin internalization | Cells, anthrax lethal toxin internalization, FRET ratio (460/530) | Potency, µM (doses to about 40 µM), hits mostly inhibitors | 0.67% of 70,000 active | AID 912; also: nearly all actives have a fitted effect of over 50% in size
AmpC inh no det: blocks E. coli AmpC beta-lactamase in absence of detergent | P00811 | AmpC nitrocefin hydrolysis, absorbance 480 nm, no detergent | Potency, µM (titrated, usually from 28.7 µM) | 1.8% of 71,000 active | AID 585
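AmpC, 20 mM phosphate pH 7.0; 15 min cpd preinc, RT; start with nitrocefin (800 uM stock); A480 kinetic read, 20 s intervals, 4 min. No-enzyme wells = negative control.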
Each line names hits and unclear results; the compound was inactive in the other large screens; ! = not confirmed by another sample; [ ] = another dose, or the depositor's remark. The list is not random: actives were taken first. Their share in the collection is about 2.4%. Unless noted, calls follow the shape of the full dose curve.

COc1cccc(-n2c(Cc3cc(=O)[nH]c(=O)[nH]3)nnc2SCC(=O)N2CCC(C)CC2)c1	none
C/C(=C\[C@@H](NP(=O)(c1ccccc1)c1ccccc1)c1ccccc1)CO[Si](c1ccccc1)(c1ccccc1)C(C)(C)C	none (no result: SmPrx2 inh)
C[C@@H]1[C@H]2C=C[C@@H]1[C@@H](c1c3ccc(=O)c(O)c-3oc3c(O)c(O)ccc13)[C@@H]2C(=O)O	AmpC inh det 2µM, Anthrax LT inh inconclusive, AmpC inh no det 2.5µM
Cc1nc2c(c(=O)n1Cc1ccccc1Cl)c1nc3ccccc3nc1n2Cc1ccco1	Anthrax LT inh 7.94µM
CCN1CCN(C(=O)C(NS(=O)(=O)c2ccc3nc(C)sc3c2)C(C)C)CC1 (stereo not drawn)	none
COC(=O)c1cc(-c2ccc(Br)cc2)on1	AmpC inh no det 4µM[single pt active]
Cn1c(C(C#N)C(=O)c2sc3ccccc3c2Cl)nc2ccccc21 (stereo not drawn)	Anthrax LT inh inconclusive, AmpC inh no det 12.6µM
CCCCOc1ccc(S(=O)(=O)n2c(C)nc3ccccc32)cc1	Anthrax LT inh inconclusive
CO[C@@H]1/C=C\CC(=O)N[C@@H](C)C(=O)OC[C@@H](OC)[C@H](C)CCCC(=O)OC[C@H]1C	none (no result: SmPrx2 inh, AmpC inh det, AmpC inh no det)
O=C(CSc1nnc(Cc2cc(=O)[nH]c(=O)[nH]2)n1-c1ccccc1)N1CCCC1	none
Cc1ccccc1-c1cncnc1NCc1cccs1	none
COc1ccccc1N1CCN(c2cc(=O)n(-c3ccc(Cl)cc3)c(=O)[nH]2)CC1	none
Cc1ccc(-n2nc(-c3ccc(N)cc3)cc2N)cc1	Anthrax LT inh inconclusive, AmpC inh no det 3.2µM[single pt active]
O=C(CCl)c1ccccc1	Anthrax LT inh 13µM (no result: SmPrx2 inh)
CCOc1ccc(NC(=O)Cn2nnc(C(=O)NCc3ccccc3OC)c2N)cc1	Anthrax LT inh inconclusive
C=C1CC[C@H]2C(C)(C)[C@H](O)CC[C@]2(C)[C@@H]1COc1ccc2ccc(=O)oc2c1	Anthrax LT inh inconclusive
c1ccc2c(N3CCCCC3)nc(N3CCCC3)nc2c1	Anthrax LT inh 10µM
C=CC[C@H](N)C(=O)O	none
CC(C)C[C@@H](CC(=O)N[C@@H](CCCN)CC(=O)N[C@@H]1CCCC[C@H]1C(=O)N[C@H](CC(=O)N[C@@H](CCC(=O)O)CC(=O)O)Cc1ccccc1)NC(=O)[C@@H]1CNCC[C@H]1N	none
OC[C@@H]1CCC[C@H](n2cnc3c(=S)nc[nH]c32)O1	none
CC/C=C\CC[C@H](O)C1=CCCCC1=O	none (no result: SmPrx2 inh, AmpC inh det, AmpC inh no det)
CC(=O)c1ccc(OC2C=CC(C#Cc3ccc(Br)cc3)OC2CO)cc1 (stereo not drawn)	none (no result: SmPrx2 inh, AmpC inh det, AmpC inh no det)
COc1cccc(NC(=O)Cn2nnc(C(=O)Nc3ccccc3)c2N)c1	none
CCOC(=O)C1Cn2c(nc3c(c2=O)C(C)(C)Cc2ccccc2-3)S1 (stereo not drawn)	Anthrax LT inh 10µM (no result: SmPrx2 inh)
CCn1cc(C(=O)NCc2ccc(Cl)cc2)c(=O)c2cc(S(=O)(=O)N3CCOCC3)ccc21	AmpC inh no det 4µM[single pt active]
Cc1ccc(-c2csc(NC(=O)c3ccno3)n2)cc1	AmpC inh no det 7.9µM
Nc1ccc(-c2cc(N)n(-c3ccccc3)n2)cc1	Anthrax LT inh inconclusive
COc1ccc2cc3cc(C(=O)NCCc4ccc(OC)c(OC)c4)oc3nc2c1	Anthrax LT inh 12.6µM
CN(C)c1ccc(C(=O)OCC(=O)Nc2ccc(S(N)(=O)=O)cc2)cc1	AmpC inh no det 15.8µM[single pt active]
Clc1ccccc1CNCC1CCC(CNCc2ccccc2Cl)CC1 (stereo not drawn)	Anthrax LT inh 3.98µM
COc1ccc(CNC(=O)Cn2nc(C(F)(F)F)c3c2CCC3)cc1	none
COc1ccc(CC(=O)Nc2cccc(-c3nnc(-c4cccc(C)c4)o3)c2)cc1OC	Anthrax LT inh inconclusive
O=C(Nc1cccc(-c2nc3ncccc3o2)c1)c1cc2ccccc2o1	Anthrax LT inh 3.2µM
Cc1cc(N2CCOCC2)nc2ccc(NC(=O)C3CCC(C)CC3)cc12 (stereo not drawn)	none
O=c1cc(N2CCCC2)[nH]c(=O)n1-c1ccc(Cl)cc1	none
CCn1cc(C(=O)NCC2CCCO2)c(=O)c2cc(S(=O)(=O)N(C)C)ccc21 (stereo not drawn)	AmpC inh no det 4µM[single pt active]
CS(=O)(=O)Nc1cccc(-c2nc(Nc3ccc(F)cc3)c3ccccc3n2)c1	Anthrax LT inh 10µM
N#Cc1c(C(F)(F)F)cc(C2CC2)[nH]c1=O	AmpC inh no det 4µM[single pt active]
COc1ccc([C@@H](C)c2cc3c(cc2O)OCO3)cc1	none
CCN(C(=O)c1cnc(N2CCN(c3ncccn3)CC2)c2ccccc12)c1cccc(Cl)c1	Anthrax LT inh 15.8µM
O=c1cc(N2CCc3ccccc3C2)[nH]c(=O)n1-c1ccc(Cl)cc1	AmpC inh no det 15.8µM[single pt active]
O=C(Nc1ccc2c(c1)OCCO2)C1CCCN(S(=O)(=O)c2cccnc2)C1 (stereo not drawn)	Anthrax LT inh inconclusive, AmpC inh no det 4µM[single pt active]
COc1ccccc1C(c1nnnn1CCc1ccccc1)N1CCN(c2ccccc2)CC1 (stereo not drawn)	Anthrax LT inh 7.9µM
CN(CC(=O)O)CC(=O)O	none
CCCCN(CC)CCCNC(=O)c1cc2cc3ccc(OC)cc3nc2o1	Anthrax LT inh 12.6µM
Nc1c(S(=O)(=O)c2cccs2)c2nc3ccccc3nc2n1/N=C/c1cccc(O)c1	Anthrax LT inh 5µM
CC1CCCCN1CCNC(=O)c1cnn2ccccc12 (stereo not drawn)	AmpC inh no det 3.16µM[single pt active] (no result: SmPrx2 inh)
CC(C)(C)NC(=O)C(Cc1ccccc1)NS(=O)(=O)c1ccc2c(c1)CCC(=O)N2 (stereo not drawn)	none
CCN1CCN(c2ncnc3ccc(Br)cc23)CC1	none
Nc1nc(-c2ccco2)nc(N2CCCCC2)n1	none
O=C(c1cc2ccccc2cc1OCC(O)CN1CCCCC1)N1CCCCC1 (stereo not drawn)	AmpC inh no det 4µM[single pt active]
O=C(CSc1nnc2scc(-c3ccccc3)n12)NCc1ccc2c(c1)OCO2	none
COc1ccc(CC(=O)Nc2cccc(-c3nnc(-c4ccc(C)cc4)o3)c2)cc1OC	Anthrax LT inh 3.2µM
O=C(NC1CCCc2ccccc21)C1CCN(c2c(N3CCCC3)c(=O)c2=O)CC1 (stereo not drawn)	AmpC inh no det 4µM[single pt active]
Cc1ccc2c(c1)c(-c1ccccc1)nc1nncn12	Anthrax LT inh inconclusive, AmpC inh no det 2.5µM[single pt active]
CC(C)CO/N=C1/C[C@@H](O)[C@@H](O)[C@@H]2[C@@H]3C(=O)N(c4cccc(Oc5ccccc5)c4)C(=O)[C@H]3CC[C@H]12	none (no result: SmPrx2 inh, AmpC inh det, AmpC inh no det)

Screening results from PubChem.
